# What was measured:
# Experiment in all cases: DAPPL (digital affinity profiling via proximity ligation, sequencing); 10 mM Tris-HCl pH 7.5, 50 mM NaCl, 1 mM DTT, 4% glycerol, room temperature, 30 min; GST-TFs on glutathione beads, 16-mer random dsDNA library, 0.1% formaldehyde crosslink after washing; high values mean tight binding
# FEV = target: T1, FEV (Homo sapiens, UniProt Q99581 1-238); conditions: protein: recombinant; tags: N-terminal GST; dsDNA, one strand shown
# T1 sequence: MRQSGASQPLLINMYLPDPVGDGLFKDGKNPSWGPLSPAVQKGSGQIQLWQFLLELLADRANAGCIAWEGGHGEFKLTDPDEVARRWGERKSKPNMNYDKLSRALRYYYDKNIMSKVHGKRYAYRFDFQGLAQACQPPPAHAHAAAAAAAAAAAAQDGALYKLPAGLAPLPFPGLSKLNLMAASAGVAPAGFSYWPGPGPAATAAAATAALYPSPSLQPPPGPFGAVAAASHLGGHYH
# Outline: (§1)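 Beads coated with glutathione captured GST-fused human transcription factors that had been expressed in yeast, and the factors were then given DNA barcodes and pooled with a tag-only sample. The pools were incubated with 200 nmole of a random double-stranded 16-mer DNA library in Tris/NaCl/DTT/glycerol buffer for 30 min at room temperature, washed, crosslinked with 0.1% formaldehyde and proximity-ligated with BsaI/T4 ligase at 37 °C for 1 h. PCR amplification and Illumina NextSeq500 sequencing came last. Binding signal is each hexamer's read frequency for a factor divided by its frequency for the tag-only sample.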
# ETV5 = ETV5 (Homo sapiens, UniProt P41161 1-510); conditions: protein: recombinant; tags: N-terminal GST; dsDNA, one strand shown
# ETV5, sequence (P41161 whole entry): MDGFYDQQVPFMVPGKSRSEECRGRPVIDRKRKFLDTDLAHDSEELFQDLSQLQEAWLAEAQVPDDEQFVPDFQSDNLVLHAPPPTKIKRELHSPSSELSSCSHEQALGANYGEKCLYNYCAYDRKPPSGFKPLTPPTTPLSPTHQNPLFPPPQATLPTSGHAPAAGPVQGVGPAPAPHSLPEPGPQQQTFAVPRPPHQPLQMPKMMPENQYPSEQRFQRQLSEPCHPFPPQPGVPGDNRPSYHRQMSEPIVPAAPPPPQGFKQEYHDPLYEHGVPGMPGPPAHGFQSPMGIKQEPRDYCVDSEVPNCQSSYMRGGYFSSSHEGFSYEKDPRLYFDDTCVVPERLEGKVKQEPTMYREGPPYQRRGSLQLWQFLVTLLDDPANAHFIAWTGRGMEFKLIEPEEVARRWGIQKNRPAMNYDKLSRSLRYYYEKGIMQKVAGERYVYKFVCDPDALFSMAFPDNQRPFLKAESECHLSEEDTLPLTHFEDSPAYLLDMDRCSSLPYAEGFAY
# Outline: as §1
# HSF1 = HSF1 (Homo sapiens, UniProt Q00613 1-529); conditions: protein: recombinant; tags: N-terminal GST; chain copies: 3; dsDNA, one strand shown
# HSF1, sequence (Q00613 whole entry): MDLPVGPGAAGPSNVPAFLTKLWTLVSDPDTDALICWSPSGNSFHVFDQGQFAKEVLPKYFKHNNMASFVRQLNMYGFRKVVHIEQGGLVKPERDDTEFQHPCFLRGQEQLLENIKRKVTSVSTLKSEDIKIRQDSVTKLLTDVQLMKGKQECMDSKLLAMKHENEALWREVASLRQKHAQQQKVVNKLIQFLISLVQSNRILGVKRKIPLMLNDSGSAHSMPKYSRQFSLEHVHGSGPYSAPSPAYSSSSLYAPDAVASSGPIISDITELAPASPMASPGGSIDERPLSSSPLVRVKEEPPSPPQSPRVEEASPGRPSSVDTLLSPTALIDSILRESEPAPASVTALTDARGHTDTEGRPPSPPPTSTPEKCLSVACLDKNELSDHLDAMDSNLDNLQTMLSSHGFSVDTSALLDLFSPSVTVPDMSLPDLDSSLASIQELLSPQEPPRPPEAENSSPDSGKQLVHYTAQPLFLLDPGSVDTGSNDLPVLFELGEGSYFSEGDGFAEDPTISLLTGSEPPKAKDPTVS
# Outline: as §1
# SPIC = target: T2, SPIC (Homo sapiens, UniProt Q8N5J4 1-248); conditions: protein: recombinant; tags: N-terminal GST; dsDNA, one strand shown
# T2 sequence: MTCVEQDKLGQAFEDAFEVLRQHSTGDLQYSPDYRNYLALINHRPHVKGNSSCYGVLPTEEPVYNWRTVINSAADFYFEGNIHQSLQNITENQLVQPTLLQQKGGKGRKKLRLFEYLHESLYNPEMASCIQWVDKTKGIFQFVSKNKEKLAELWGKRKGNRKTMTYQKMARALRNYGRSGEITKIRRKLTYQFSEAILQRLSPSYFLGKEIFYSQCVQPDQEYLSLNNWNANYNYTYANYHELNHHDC
# Outline: as §1
# ELF4 = ELF4 (Homo sapiens, UniProt Q99607 1-663); conditions: protein: recombinant; tags: N-terminal GST; dsDNA, one strand shown
# ELF4, sequence (Q99607 whole entry): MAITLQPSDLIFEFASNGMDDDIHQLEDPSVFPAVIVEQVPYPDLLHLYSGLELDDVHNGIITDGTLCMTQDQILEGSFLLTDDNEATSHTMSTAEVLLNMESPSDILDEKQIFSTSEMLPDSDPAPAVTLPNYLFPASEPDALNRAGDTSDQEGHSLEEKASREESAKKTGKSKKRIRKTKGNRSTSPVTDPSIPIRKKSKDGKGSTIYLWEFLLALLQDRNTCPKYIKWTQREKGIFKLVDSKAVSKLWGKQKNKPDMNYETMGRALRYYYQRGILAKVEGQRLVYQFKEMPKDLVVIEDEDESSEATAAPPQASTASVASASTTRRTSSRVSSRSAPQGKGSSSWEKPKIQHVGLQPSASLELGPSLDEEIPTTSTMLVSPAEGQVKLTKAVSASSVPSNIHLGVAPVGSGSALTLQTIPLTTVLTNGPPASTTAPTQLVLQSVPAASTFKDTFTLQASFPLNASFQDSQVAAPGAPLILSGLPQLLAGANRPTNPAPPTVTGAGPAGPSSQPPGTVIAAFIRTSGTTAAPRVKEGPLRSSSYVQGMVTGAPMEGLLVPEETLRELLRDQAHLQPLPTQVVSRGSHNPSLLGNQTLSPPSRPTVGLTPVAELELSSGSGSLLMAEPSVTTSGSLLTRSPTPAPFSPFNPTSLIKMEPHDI
# Outline: as §1
# ELK4 = target: T3, ELK4 (Homo sapiens, UniProt P28324-2 1-405); conditions: protein: recombinant; tags: N-terminal GST; dsDNA, one strand shown
# T3 sequence: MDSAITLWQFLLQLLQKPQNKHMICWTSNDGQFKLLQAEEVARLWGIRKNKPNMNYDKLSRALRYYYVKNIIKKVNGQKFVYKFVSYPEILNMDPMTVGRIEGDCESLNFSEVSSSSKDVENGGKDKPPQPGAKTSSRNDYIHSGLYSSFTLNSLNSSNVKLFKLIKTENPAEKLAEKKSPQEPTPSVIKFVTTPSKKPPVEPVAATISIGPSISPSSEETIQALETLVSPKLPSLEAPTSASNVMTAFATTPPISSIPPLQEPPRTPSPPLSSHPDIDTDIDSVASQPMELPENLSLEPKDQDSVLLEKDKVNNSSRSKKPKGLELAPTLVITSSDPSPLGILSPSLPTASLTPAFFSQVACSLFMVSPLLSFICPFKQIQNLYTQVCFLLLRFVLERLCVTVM
# Outline: as §1
# ETV2 = target: T4, ETV2 (Homo sapiens, UniProt O00321 1-342); conditions: protein: recombinant; tags: N-terminal GST; dsDNA, one strand shown
# T4 sequence: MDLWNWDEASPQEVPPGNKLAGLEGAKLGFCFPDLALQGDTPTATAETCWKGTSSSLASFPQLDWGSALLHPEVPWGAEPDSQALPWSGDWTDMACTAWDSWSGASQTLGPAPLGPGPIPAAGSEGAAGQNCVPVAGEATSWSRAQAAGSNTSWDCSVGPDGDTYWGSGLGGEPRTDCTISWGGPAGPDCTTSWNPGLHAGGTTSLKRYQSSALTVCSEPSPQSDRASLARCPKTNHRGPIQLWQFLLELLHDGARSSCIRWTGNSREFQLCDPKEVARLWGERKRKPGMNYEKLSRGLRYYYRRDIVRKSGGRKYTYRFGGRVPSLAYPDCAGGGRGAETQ
# Outline: as §1
# ELF3 = target: T5, ELF3 (Homo sapiens, UniProt P78545 1-371); conditions: protein: recombinant; tags: N-terminal GST; dsDNA, one strand shown
# T5 sequence: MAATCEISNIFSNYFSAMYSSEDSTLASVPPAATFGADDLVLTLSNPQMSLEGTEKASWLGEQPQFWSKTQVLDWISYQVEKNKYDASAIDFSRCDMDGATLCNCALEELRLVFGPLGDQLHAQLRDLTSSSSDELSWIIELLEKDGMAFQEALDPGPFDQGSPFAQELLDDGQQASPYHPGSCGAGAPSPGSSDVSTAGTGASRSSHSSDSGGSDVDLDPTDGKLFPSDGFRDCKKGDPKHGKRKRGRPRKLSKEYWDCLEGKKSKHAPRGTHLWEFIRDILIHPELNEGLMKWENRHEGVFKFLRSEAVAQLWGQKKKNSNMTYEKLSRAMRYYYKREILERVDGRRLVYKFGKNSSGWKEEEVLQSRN
# Outline: as §1
# CRX = CRX (Homo sapiens, UniProt O43186 1-299); conditions: protein: recombinant; tags: N-terminal GST; dsDNA, one strand shown
# CRX, sequence (O43186 whole entry): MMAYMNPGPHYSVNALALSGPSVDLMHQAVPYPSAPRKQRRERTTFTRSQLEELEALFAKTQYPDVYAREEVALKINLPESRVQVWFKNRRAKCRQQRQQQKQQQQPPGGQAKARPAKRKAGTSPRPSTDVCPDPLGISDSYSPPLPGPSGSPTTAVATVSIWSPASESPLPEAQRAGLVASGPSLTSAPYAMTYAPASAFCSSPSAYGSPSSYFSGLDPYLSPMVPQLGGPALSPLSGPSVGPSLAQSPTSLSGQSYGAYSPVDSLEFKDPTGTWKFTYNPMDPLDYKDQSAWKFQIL
# Outline: as §1
# ETV1 = ETV1 (Homo sapiens, UniProt P50549 1-477); conditions: protein: recombinant; tags: N-terminal GST; dsDNA, one strand shown
# ETV1, sequence (P50549 whole entry): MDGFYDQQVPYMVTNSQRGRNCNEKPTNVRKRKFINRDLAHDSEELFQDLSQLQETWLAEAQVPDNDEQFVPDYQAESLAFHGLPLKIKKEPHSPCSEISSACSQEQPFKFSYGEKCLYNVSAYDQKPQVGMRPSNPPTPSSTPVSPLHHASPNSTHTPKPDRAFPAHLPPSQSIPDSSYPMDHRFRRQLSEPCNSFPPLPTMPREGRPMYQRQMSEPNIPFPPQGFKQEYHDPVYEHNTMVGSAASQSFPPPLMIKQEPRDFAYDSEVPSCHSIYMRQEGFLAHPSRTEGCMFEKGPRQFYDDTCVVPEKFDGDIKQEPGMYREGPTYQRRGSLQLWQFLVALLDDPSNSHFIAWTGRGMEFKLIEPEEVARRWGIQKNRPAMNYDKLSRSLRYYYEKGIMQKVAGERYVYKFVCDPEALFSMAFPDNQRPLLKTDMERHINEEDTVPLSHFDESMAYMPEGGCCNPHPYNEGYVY
# Outline: as §1
# ERF = target: T6, ERF (Homo sapiens, UniProt P50548 1-548); conditions: protein: recombinant; tags: N-terminal GST; dsDNA, one strand shown
# T6 sequence: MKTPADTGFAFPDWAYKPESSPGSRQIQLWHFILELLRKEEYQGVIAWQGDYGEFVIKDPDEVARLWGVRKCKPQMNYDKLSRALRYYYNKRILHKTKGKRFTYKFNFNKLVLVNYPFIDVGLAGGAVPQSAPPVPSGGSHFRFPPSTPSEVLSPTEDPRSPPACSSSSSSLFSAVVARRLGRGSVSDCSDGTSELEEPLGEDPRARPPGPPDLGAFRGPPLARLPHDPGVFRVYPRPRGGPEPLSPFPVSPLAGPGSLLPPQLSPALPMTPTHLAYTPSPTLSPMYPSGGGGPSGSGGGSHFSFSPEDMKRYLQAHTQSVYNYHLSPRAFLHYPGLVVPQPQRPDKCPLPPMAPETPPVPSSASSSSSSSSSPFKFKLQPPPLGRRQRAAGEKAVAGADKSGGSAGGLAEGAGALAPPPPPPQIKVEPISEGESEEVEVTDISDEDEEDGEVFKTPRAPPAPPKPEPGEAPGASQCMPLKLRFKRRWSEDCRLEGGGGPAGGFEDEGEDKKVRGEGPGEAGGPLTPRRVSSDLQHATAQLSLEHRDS
# Outline: as §1
# ETV3L = target: T7, ETV3L (Homo sapiens, UniProt Q6ZN32 1-361); conditions: protein: recombinant; tags: N-terminal GST; dsDNA, one strand shown
# T7 sequence: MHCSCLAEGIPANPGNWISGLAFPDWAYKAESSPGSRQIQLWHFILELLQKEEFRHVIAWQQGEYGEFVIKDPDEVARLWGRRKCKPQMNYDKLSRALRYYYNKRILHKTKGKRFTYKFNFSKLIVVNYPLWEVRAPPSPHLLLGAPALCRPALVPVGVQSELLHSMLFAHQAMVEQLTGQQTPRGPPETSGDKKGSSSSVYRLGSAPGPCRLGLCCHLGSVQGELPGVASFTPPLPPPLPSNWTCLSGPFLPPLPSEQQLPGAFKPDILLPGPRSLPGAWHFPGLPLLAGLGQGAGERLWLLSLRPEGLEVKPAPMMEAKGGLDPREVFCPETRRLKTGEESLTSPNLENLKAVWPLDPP
# Outline: as §1
# ETS2 = target: T8, ETS2 (Homo sapiens, UniProt P15036 1-469); conditions: protein: recombinant; tags: N-terminal GST; dsDNA, one strand shown
# T8 sequence: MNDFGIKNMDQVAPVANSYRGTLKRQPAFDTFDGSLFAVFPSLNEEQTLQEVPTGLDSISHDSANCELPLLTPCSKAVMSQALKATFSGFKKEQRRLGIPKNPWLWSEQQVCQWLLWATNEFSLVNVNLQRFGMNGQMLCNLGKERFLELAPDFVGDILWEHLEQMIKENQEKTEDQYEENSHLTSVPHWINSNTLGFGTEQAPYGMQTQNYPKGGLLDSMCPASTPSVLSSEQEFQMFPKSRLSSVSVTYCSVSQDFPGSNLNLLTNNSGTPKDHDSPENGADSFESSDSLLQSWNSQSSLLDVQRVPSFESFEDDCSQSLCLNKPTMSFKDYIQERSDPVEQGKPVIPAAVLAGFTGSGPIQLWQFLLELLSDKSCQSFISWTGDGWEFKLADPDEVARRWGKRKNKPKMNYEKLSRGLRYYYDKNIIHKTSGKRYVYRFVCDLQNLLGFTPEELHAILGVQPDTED
# Outline: as §1
# SPDEF = target: T9, SPDEF (Homo sapiens, UniProt O95238 1-335); conditions: protein: recombinant; tags: N-terminal GST; dsDNA, one strand shown
# T9 sequence: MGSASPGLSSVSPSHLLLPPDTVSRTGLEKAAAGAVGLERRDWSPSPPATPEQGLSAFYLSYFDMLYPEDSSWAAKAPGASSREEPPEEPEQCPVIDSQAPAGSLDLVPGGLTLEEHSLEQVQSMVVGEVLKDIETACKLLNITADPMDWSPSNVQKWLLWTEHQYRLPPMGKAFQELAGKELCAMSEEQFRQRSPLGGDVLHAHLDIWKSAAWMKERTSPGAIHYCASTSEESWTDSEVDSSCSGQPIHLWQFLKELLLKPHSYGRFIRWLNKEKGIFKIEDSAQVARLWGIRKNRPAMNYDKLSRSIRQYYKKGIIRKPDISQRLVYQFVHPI
# Outline: as §1
# ETV7 = target: T10, ETV7 (Homo sapiens, UniProt Q9Y603 1-341); conditions: protein: recombinant; tags: N-terminal GST; dsDNA, one strand shown
# T10 sequence: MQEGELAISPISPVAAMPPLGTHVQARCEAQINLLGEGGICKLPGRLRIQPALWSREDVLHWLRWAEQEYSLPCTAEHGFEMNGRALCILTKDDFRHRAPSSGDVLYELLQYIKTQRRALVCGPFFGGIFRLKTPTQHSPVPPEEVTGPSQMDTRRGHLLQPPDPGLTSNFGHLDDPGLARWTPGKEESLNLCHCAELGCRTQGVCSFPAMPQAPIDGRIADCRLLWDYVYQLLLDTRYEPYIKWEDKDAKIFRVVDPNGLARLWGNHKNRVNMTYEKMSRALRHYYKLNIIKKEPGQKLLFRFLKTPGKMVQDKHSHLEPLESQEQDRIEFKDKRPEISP
# Outline: as §1
# ELF5 = target: T11, ELF5 (Homo sapiens, UniProt Q9UKW6-2 1-255); conditions: protein: recombinant; tags: N-terminal GST; dsDNA, one strand shown
# T11 sequence: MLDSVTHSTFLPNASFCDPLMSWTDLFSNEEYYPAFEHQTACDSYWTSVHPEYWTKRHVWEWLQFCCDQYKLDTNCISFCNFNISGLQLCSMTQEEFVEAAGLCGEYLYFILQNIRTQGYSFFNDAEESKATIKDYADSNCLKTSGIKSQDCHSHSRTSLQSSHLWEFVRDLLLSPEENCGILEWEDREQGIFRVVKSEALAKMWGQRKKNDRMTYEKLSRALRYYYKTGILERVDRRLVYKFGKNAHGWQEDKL
# Outline: as §1
# ETV3 = target: T12, ETV3 (Homo sapiens, UniProt P41162-2 1-143); conditions: protein: recombinant; tags: N-terminal GST; dsDNA, one strand shown
# T12 sequence: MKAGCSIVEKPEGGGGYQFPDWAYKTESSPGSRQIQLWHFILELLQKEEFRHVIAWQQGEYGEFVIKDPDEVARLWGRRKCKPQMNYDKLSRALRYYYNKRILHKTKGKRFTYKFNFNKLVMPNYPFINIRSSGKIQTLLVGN
# Outline: as §1
# ETV6 = ETV6 (Homo sapiens, UniProt P41212 1-452); conditions: protein: recombinant; tags: N-terminal GST; dsDNA, one strand shown
# ETV6, sequence (P41212 whole entry): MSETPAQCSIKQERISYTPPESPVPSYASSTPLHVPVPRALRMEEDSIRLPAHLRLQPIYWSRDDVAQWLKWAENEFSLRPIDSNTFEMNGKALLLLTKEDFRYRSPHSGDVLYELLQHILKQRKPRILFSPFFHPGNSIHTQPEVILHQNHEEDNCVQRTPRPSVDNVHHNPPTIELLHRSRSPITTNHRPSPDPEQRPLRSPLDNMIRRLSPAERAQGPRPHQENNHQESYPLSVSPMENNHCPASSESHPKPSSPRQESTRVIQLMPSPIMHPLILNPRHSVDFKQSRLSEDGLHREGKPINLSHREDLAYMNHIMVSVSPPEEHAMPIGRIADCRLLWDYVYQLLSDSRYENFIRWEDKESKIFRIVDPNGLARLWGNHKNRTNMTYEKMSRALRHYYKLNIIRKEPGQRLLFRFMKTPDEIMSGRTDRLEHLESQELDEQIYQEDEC
# Outline: as §1
sequence,measurement,setting,value
TTGACC,binding signal,FEV,"1.33 fold enrichment (6-mer frequency, TF over GST control)"
same,binding signal,ETV5,"1.41 fold enrichment (6-mer frequency, TF over GST control)"
same,binding signal,HSF1,"1.16 fold enrichment (6-mer frequency, TF over GST control)"
same,binding signal,SPIC,"1.45 fold enrichment (6-mer frequency, TF over GST control)"
same,binding signal,ELF4,"1.44 fold enrichment (6-mer frequency, TF over GST control)"
same,binding signal,ELK4,"1.4 fold enrichment (6-mer frequency, TF over GST control)"
same,binding signal,ETV2,"1.38 fold enrichment (6-mer frequency, TF over GST control)"
same,binding signal,ELF3,"1.27 fold enrichment (6-mer frequency, TF over GST control)"
same,binding signal,CRX,"1.19 fold enrichment (6-mer frequency, TF over GST control)"
same,binding signal,ETV1,"1.41 fold enrichment (6-mer frequency, TF over GST control)"
same,binding signal,ERF,"1.45 fold enrichment (6-mer frequency, TF over GST control)"
same,binding signal,ETV3L,"1.46 fold enrichment (6-mer frequency, TF over GST control)"
same,binding signal,ETS2,"1.4 fold enrichment (6-mer frequency, TF over GST control)"
same,binding signal,SPDEF,"1.52 fold enrichment (6-mer frequency, TF over GST control)"
same,binding signal,ETV7,"1.35 fold enrichment (6-mer frequency, TF over GST control)"
same,binding signal,ELF5,"1.37 fold enrichment (6-mer frequency, TF over GST control)"
same,binding signal,ETV3,"1.44 fold enrichment (6-mer frequency, TF over GST control)"
same,binding signal,ETV6,"1.41 fold enrichment (6-mer frequency, TF over GST control)"
